# Measurements: publication PMC11062922 (Nature Chemical Biology, 2023)
# Like-named read-outs stand apart in the source and are kept apart here.
# Key:
# AAK1 = test system: AAK1; parameters: species or system human, MV4-11 + K-562 + COLO205 + SK-N-BE2 + OVCAR-8; settings: read-out: apparent Kd, n = 1
# BMP2K = test system: BMP2K; parameters: species or system human, MV4-11 + K-562 + COLO205 + SK-N-BE2 + OVCAR-8; settings: read-out: apparent Kd, n = 1
# CLK1 = test system: CLK1; parameters: species or system human, MV4-11 + K-562 + COLO205 + SK-N-BE2 + OVCAR-8; settings: read-out: apparent Kd; compound concentrations:100 nM and 1000 nM (sheet 'Samples'); n = 1
# CLK4 = test system: CLK4; parameters: species or system human, MV4-11 + K-562 + COLO205 + SK-N-BE2 + OVCAR-8; settings: read-out: apparent Kd; compound concentrations:100 nM and 1000 nM (sheet 'Samples'); n = 1
# CSNK2A1;CSNK2A3 = test system: CSNK2A1;CSNK2A3; parameters: species or system human, MV4-11 + K-562 + COLO205 + SK-N-BE2 + OVCAR-8; settings: read-out: apparent Kd, n = 1
# CSNK2A2 = test system: CSNK2A2; parameters: species or system human, MV4-11 + K-562 + COLO205 + SK-N-BE2 + OVCAR-8; settings: read-out: apparent Kd, n = 1
# FLT4 = test system: FLT4; parameters: species or system human, MV4-11 + K-562 + COLO205 + SK-N-BE2 + OVCAR-8; settings: read-out: apparent Kd, n = 1
# GAK = test system: GAK; parameters: species or system human, MV4-11 + K-562 + COLO205 + SK-N-BE2 + OVCAR-8; settings: read-out: apparent Kd, n = 1
# GSK3A = test system: GSK3A; parameters: species or system human, MV4-11 + K-562 + COLO205 + SK-N-BE2 + OVCAR-8; settings: read-out: apparent Kd, n = 1
# GSK3B = test system: GSK3B; parameters: species or system human, MV4-11 + K-562 + COLO205 + SK-N-BE2 + OVCAR-8; settings: read-out: apparent Kd, n = 1
# NUAK1 = test system: NUAK1; parameters: species or system human, MV4-11 + K-562 + COLO205 + SK-N-BE2 + OVCAR-8; settings: read-out: apparent Kd; compound concentrations:100 nM and 1000 nM (sheet 'Samples'); n = 1
# PAK4 = test system: PAK4; parameters: species or system human, MV4-11 + K-562 + COLO205 + SK-N-BE2 + OVCAR-8; settings: read-out: apparent Kd, n = 1
# PKN1 = test system: PKN1; parameters: species or system human, MV4-11 + K-562 + COLO205 + SK-N-BE2 + OVCAR-8; settings: read-out: apparent Kd; compound concentrations:100 nM and 1000 nM (sheet 'Samples'); n = 1
# PKN3 [1] = test system: PKN3; parameters: species or system human, MV4-11 + K-562 + COLO205 + SK-N-BE2 + OVCAR-8; settings: read-out: apparent Kd, n = 1;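 as to IC50: NanoBRET target engagement in HEK293T cells transiently expressing full-length PKN3 with C-terminal NanoLuc, displacement of fluorescent tracer K5 (500 nM), BRET read after 2 h equilibration at 37 °C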
# PRKAG1 = test system: PRKAG1; parameters: species or system human, MV4-11 + K-562 + COLO205 + SK-N-BE2 + OVCAR-8; settings: read-out: apparent Kd, n = 1
# Q6ZSR9 = Q6ZSR9 (human, UniProt Q6ZSR9); parameters: species or system MV4-11 + K-562 + COLO205 + SK-N-BE2 + OVCAR-8; settings: read-out: apparent Kd, n = 1
# Q6ZSR9, sequence (Q6ZSR9 whole entry, looked up): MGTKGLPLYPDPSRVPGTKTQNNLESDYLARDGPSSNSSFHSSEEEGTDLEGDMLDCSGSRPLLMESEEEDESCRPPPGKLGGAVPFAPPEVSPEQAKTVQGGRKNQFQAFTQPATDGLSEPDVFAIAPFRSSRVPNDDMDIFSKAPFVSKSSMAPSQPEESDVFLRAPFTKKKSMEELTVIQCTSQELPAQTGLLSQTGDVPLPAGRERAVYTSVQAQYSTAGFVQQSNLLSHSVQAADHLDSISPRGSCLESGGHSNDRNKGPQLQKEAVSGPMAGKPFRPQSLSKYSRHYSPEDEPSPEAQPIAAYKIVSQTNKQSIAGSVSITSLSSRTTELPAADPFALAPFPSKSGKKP
# RET = test system: RET; parameters: species or system human, MV4-11 + K-562 + COLO205 + SK-N-BE2 + OVCAR-8; settings: read-out: apparent Kd; compound concentrations:100 nM and 1000 nM (sheet 'Samples'); n = 1
# SIK2 = test system: SIK2; parameters: species or system human, MV4-11 + K-562 + COLO205 + SK-N-BE2 + OVCAR-8; settings: read-out: apparent Kd, n = 1
# PKN3 [2] = settings: hek293t cells
# [3] = compound concentrations:100 nM and 1000 nM (sheet 'Samples')
structure (smiles),measurement,setting,value
CC(C)N1CCC(n2cnc(-c3ccc(F)cc3)c2-c2ccnc(N)n2)CC1 [SB-223132],potency estimated from few doses,AAK1; [3],730 nM
same,potency estimated from few doses,BMP2K; [3],531 nM
same,potency estimated from few doses,CLK1,572 nM
same,potency estimated from few doses,CLK4,686 nM
same,potency estimated from few doses,CSNK2A1;CSNK2A3; [3],1070 nM
same,potency estimated from few doses,CSNK2A2; [3],1400 nM
same,potency estimated from few doses,FLT4; [3],968 nM
same,potency estimated from few doses,GAK; [3],333 nM
same,potency estimated from few doses,GSK3A; [3],359 nM
same,potency estimated from few doses,GSK3B; [3],441 nM
same,potency estimated from few doses,NUAK1,1160 nM
same,potency estimated from few doses,PAK4; [3],726 nM
same,potency estimated from few doses,PKN1,1440 nM
same,potency estimated from few doses,PKN3 [1]; [3],1010 nM
same,potency estimated from few doses,PRKAG1; [3],884 nM
same,potency estimated from few doses,Q6ZSR9; [3],581 nM
same,potency estimated from few doses,RET,579 nM
same,potency estimated from few doses,SIK2; [3],700 nM
CSc1c(C2=C(c3cn(C)c4ccccc34)C(=O)NC2=O)c2ccccc2n1C [RO0317340-000],potency estimated from few doses,"AAK1; compound concentrations: 100 nM and 1000 nM (sheet 'Samples'), CATDS: 1",1170 nM
CCn1c(-c2nonc2N)nc2c(C#CC(C)(C)O)nc(OCCNC)cc21.Cl [GSK949675A],potency estimated from few doses,GSK3A; [3],70.4 nM
same,potency estimated from few doses,GSK3B; [3],91.5 nM
same,potency estimated from few doses,PAK4; [3],736 nM
same,potency estimated from few doses,PKN1,675 nM
same,potency estimated from few doses,PKN3 [1]; [3],2.48 nM
same,IC50,"PKN3 [2]; read-out: Average, SD, n = 4",669 nM
same,IC50,PKN3 [2]; read-out: Rep 1,1950 nM
same,IC50,PKN3 [2]; read-out: Rep 2,441 nM
same,IC50,PKN3 [2]; read-out: Rep 3,149 nM
same,IC50,PKN3 [2]; read-out: Rep 4,136 nM
CN(c1ccc(NC(=O)N2CCN(CCCN3CCOCC3)CC2)cc1)c1ccnc(Nc2ccc(CS(C)(=O)=O)cc2)n1.Cl [GW830899A],potency estimated from few doses,"AAK1; compound concentrations: 100 nM and 1000 nM (sheet 'Samples'), CATDS: 3.8742372830354199E-2",411 nM
same,potency estimated from few doses,"BMP2K; compound concentrations: 100 nM and 1000 nM (sheet 'Samples'), CATDS: 2.31268992433276E-2",1070 nM
same,potency estimated from few doses,"CSNK2A1;CSNK2A3; compound concentrations: 100 nM and 1000 nM (sheet 'Samples'), CATDS: 1.98938138742078E-2",1550 nM
same,potency estimated from few doses,"CSNK2A2; compound concentrations: 100 nM and 1000 nM (sheet 'Samples'), CATDS: 2.19439033786193E-2",1210 nM
same,potency estimated from few doses,"FLT4; compound concentrations: 100 nM and 1000 nM (sheet 'Samples'), CATDS: 1.9888583471378E-2",1550 nM
same,potency estimated from few doses,"GAK; compound concentrations: 100 nM and 1000 nM (sheet 'Samples'), CATDS: 3.3242042513279398E-2",528 nM
same,potency estimated from few doses,"GSK3A; compound concentrations: 100 nM and 1000 nM (sheet 'Samples'), CATDS: 3.3329188882870099E-2",525 nM
same,potency estimated from few doses,"GSK3B; compound concentrations: 100 nM and 1000 nM (sheet 'Samples'), CATDS: 2.6554458888549098E-2",796 nM
same,potency estimated from few doses,"PAK4; compound concentrations: 100 nM and 1000 nM (sheet 'Samples'), CATDS: 2.0205846564267299E-2",1490 nM
same,potency estimated from few doses,"PKN3 [1]; compound concentrations: 100 nM and 1000 nM (sheet 'Samples'), CATDS: 1.8045605554117099E-2",2080 nM
same,potency estimated from few doses,"PRKAG1; compound concentrations: 100 nM and 1000 nM (sheet 'Samples'), CATDS: 2.3560969184091798E-2",1020 nM
same,potency estimated from few doses,"Q6ZSR9; compound concentrations: 100 nM and 1000 nM (sheet 'Samples'), CATDS: 2.6002877269984698E-2",831 nM
same,potency estimated from few doses,"SIK2; compound concentrations: 100 nM and 1000 nM (sheet 'Samples'), CATDS: 2.0988983059189802E-2",1350 nM
O=C1NC(=O)/C(=C/c2ccc3ncccc3c2)S1 [RO4603632-000],potency estimated from few doses,"CSNK2A1;CSNK2A3; compound concentrations: 100 nM and 1000 nM (sheet 'Samples'), CATDS: 0.36519548051145401",279 nM
same,potency estimated from few doses,"CSNK2A2; compound concentrations: 100 nM and 1000 nM (sheet 'Samples'), CATDS: 0.36768987461520503",276 nM
